# Calls of active or inactive are those of the source.
# Experiments:
# [1] = system: PRMT1 (protein arginine N-methyltransferase 1); experiment: small molecules binding arginine methyltransferase PRMT1 – biochemical, small-molecule microarray, 635 nm fluorescence, primary screen (AID 1088); settings: higher = more signal;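 note: binding of Prmt1 protein to compounds spotted on small-molecule microarray slides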
# [2] = growth effects on S. cerevisiae YJM789 – YJM789 clinical isolate, OD600, 24 h, basal, primary screen (AID 1089); settings: higher = more signal, called active from +8 up or from −8 down;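 note: growth of clinical yeast isolate S. cerevisiae YJM 789 seeded 1000 cells per well; test concentration not given here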
# [3] = S. pombe growth modifiers, basal conditions – strain 972, OD600, 24 h, no modulator, primary screen (AID 1090);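 note: basal condition with compound alone and no growth modifier present; test concentration not given here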; settings: S. pombe 972 growth, higher = more signal, called active from +8 up or from −8 down
# [4] = budding yeast growth modifiers under rapamycin – strain BY4716, OD600, 96 h, primary screen (AID 1091); note: test concentration not given here; settings: S. cerevisiae BY4716 + rapamycin, higher = more signal, called active from +8 up or from −8 down
# [5] = molecular target: Torsin-1A-interacting protein 2 (Homo sapiens) (UniProt Q8NFQ8); experiment: small molecules binding lysate-expressed LULL1 – cell lysate, human LULL1 lysate, 635/667 nm fluorescence, primary screen (AID 1092); settings: small-molecule microarray, hLULL1 lysate binding, 635 nm fluorescence; higher = more signal;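 note: probe is lysate of COS7 cells overexpressing human LULL1; score merges per-feature 667 nm fluorescence with signal-to-noise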
# [6] = optical density change of DRC41 E. coli – strain DRC41, OD650, 24 h, E. coli filamentation project, primary screen (AID 1093);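 note: MC1000 strain lacking acrAB efflux and sulA so SOS filamentation is blocked; test concentration not given here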; settings: E. coli DRC41 growth, higher = more signal, called active from +8 up or from −8 down
# [7] = probe aLefty2 binding to arrayed compounds – biochemical, biotinylated probe, 635/667 nm fluorescence, primary screen (AID 1094); settings: small-molecule microarray, higher = more signal;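 note: score merges spot fluorescence near 667 nm with spot signal-to-noise ratio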
# [8] = system: Noggin (protein binding on small-molecule microarray); experiment: small molecules binding Noggin protein – biochemical, 635/667 nm fluorescence, primary screen (AID 1095); settings: 635 nm fluorescence, higher = more signal;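 note: score merges 667 nm feature fluorescence with signal to noise over triplicate slides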
# [9] = molecular target: Neurogenic locus notch homolog protein 3 (Homo sapiens) (UniProt Q9UM47); experiment: small molecules binding NOTCH3 protein – biochemical, 635/667 nm fluorescence, primary screen (AID 1096); settings: small-molecule microarray, 635 nm fluorescence, higher = more signal
# [10] = probe aEGFR binding to arrayed compounds – biochemical, biotinylated probe, 635/667 nm fluorescence, primary screen (AID 1097); settings: small-molecule microarray, higher = more signal;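 note: probe is a biotinylated anti-EGFR antibody binding compounds printed on slides; score combines fluorescence near 667 nm and signal to noise of each spot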
# [11] = system: Plasmodium falciparum Sir2 (PF13_0152, Sir2A); experiment: Plasmodium falciparum Sir2A binding compounds – biochemical, small-molecule microarray, 635 nm fluorescence, primary screen (AID 1098); settings: fluorescence 635 nm, higher = more signal;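 note: score merges spot fluorescence intensity with its signal-to-noise ratio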
# [12] = probe aDKK1 binding to arrayed compounds – biochemical, biotinylated probe, 635/667 nm fluorescence, primary screen (AID 1099); settings: small-molecule microarray, higher = more signal;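 note: score merges 667nm spot fluorescence with signal to noise across triplicate slides; reference of the scale not given here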
# [13] = probe aCHRDL2 binding to arrayed compounds – biochemical, biotinylated probe, 635/667 nm fluorescence, primary screen (AID 1100); settings: small-molecule microarray, higher = more signal
# [14] = change in splice reporter luminescence, either direction, cell-based, HEK293, spliceosome inhibition project, primary screen (AID 1101); settings: HEK293 splicing luciferase reporter, 24 h, higher = more signal, called active from +8 up or from −8 down;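 note: HEK293 cells carrying a splicing-competent luciferase reporter gene; test concentration not given here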
# [15] = molecular target: Fibroblast growth factor 10 (Homo sapiens) (UniProt O15520); experiment: compounds binding fibroblast growth factor 10 – biochemical, small-molecule microarray, 635 nm fluorescence, primary screen (AID 1102); settings: FGF10 binding, fluorescence 635 nm, higher = more signal
# [16] = system: glycogen synthase kinase-3 (GSK3A per assay name; protocol says GSK3B); experiment: compounds binding glycogen synthase kinase-3 – biochemical, small-molecule microarray, 635 nm fluorescence, GSK3A, primary screen (AID 1103); settings: fluorescence 635 nm, higher = more signal; note: the record names both GSK3A and GSK3B
# [17] = molecular target: Epidermal growth factor receptor (Homo sapiens) (UniProt P00533); experiment: compounds binding epidermal growth factor receptor – biochemical, small-molecule microarray, 635 nm fluorescence, primary screen (AID 1104); settings: EGFR binding, higher = more signal;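 note: score merges 667 nm emission intensity with spot signal to noise over triplicate slides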
# [18] = molecular target: Follistatin-related protein 3 (Homo sapiens) (UniProt O95633); experiment: compounds binding follistatin-related protein 3 – biochemical, small-molecule microarray, 635 nm fluorescence, primary screen (AID 1105); settings: FSTL3 binding, higher = more signal;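 note: score merges emission near 667 nm and signal to noise per printed spot across three slides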
# [19] = molecular target: Dickkopf-related protein 1 (Homo sapiens) (UniProt O94907); experiment: small molecules binding DKK1 protein – biochemical, small-molecule microarray, 635 nm fluorescence scan, primary screen (AID 1106); settings: higher = more signal;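 note: score merges emission near 667 nm with signal to noise over three replicate slides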
# [20] = system: Inhibin beta A chain (activin A); experiment: small molecules binding activin A – biochemical, small-molecule microarray, 635 nm fluorescence scan, primary screen (AID 1107); settings: INHBA, higher = more signal;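 note: mouse activin A protein probed at 4.33 µg/mL on printed slides; score merges bound-protein fluorescence near 667 nm with spot signal-to-noise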
# Chain of Epidermal growth factor receptor (Homo sapiens) (P00533 whole entry, looked up): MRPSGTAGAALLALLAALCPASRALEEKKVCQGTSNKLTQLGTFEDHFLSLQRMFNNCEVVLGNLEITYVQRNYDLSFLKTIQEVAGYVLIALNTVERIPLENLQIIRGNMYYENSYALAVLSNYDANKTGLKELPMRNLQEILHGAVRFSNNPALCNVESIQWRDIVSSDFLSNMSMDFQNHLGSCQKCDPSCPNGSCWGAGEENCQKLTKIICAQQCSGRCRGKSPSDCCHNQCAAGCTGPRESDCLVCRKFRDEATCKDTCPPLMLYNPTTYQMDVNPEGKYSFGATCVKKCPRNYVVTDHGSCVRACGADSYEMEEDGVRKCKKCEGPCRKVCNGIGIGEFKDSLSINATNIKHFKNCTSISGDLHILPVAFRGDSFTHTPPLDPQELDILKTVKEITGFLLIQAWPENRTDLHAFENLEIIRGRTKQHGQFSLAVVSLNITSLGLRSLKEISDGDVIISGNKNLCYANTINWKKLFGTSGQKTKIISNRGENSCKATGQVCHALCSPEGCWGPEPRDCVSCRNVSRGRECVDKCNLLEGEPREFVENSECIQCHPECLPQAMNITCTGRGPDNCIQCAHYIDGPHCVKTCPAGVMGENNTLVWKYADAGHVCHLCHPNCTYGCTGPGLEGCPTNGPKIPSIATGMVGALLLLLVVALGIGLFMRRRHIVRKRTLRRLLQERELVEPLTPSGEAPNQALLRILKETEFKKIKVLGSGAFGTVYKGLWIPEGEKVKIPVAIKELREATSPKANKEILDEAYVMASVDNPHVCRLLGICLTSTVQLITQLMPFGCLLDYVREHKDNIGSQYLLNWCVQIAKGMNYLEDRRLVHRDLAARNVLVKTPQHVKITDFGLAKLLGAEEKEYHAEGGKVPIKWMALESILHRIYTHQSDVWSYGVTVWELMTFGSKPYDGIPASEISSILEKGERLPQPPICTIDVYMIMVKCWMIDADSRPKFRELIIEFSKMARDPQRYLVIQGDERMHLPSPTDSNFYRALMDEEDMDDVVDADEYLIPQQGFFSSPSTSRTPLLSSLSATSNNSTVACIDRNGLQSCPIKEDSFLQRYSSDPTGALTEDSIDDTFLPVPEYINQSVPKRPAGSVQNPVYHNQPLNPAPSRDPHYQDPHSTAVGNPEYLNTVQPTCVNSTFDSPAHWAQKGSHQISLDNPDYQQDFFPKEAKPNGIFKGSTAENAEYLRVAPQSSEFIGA
# Chain of Follistatin-related protein 3 (Homo sapiens) (O95633 whole entry, looked up): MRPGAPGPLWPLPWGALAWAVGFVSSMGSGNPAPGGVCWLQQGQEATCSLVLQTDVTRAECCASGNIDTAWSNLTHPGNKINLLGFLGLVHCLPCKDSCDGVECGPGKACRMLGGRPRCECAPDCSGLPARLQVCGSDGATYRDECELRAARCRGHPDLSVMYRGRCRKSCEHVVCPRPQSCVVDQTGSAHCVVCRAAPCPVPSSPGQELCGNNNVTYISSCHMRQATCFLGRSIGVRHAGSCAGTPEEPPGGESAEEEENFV
# Chain of Dickkopf-related protein 1 (Homo sapiens) (O94907 whole entry, looked up): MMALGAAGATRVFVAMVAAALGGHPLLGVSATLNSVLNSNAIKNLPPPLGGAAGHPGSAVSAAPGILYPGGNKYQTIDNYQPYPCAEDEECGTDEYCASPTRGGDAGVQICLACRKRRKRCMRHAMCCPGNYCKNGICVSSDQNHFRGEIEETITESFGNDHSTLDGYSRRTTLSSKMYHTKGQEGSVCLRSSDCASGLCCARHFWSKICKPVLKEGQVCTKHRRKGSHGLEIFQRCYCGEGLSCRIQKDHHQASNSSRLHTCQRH
# Chain of Fibroblast growth factor 10 (Homo sapiens) (O15520 whole entry, looked up): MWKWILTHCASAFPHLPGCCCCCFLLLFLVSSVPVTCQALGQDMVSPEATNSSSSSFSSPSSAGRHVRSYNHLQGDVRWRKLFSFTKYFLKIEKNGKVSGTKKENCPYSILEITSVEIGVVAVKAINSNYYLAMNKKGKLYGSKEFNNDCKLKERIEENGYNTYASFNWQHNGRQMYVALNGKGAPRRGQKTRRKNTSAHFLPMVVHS
# Chain of Neurogenic locus notch homolog protein 3 (Homo sapiens) (Q9UM47 whole entry, looked up): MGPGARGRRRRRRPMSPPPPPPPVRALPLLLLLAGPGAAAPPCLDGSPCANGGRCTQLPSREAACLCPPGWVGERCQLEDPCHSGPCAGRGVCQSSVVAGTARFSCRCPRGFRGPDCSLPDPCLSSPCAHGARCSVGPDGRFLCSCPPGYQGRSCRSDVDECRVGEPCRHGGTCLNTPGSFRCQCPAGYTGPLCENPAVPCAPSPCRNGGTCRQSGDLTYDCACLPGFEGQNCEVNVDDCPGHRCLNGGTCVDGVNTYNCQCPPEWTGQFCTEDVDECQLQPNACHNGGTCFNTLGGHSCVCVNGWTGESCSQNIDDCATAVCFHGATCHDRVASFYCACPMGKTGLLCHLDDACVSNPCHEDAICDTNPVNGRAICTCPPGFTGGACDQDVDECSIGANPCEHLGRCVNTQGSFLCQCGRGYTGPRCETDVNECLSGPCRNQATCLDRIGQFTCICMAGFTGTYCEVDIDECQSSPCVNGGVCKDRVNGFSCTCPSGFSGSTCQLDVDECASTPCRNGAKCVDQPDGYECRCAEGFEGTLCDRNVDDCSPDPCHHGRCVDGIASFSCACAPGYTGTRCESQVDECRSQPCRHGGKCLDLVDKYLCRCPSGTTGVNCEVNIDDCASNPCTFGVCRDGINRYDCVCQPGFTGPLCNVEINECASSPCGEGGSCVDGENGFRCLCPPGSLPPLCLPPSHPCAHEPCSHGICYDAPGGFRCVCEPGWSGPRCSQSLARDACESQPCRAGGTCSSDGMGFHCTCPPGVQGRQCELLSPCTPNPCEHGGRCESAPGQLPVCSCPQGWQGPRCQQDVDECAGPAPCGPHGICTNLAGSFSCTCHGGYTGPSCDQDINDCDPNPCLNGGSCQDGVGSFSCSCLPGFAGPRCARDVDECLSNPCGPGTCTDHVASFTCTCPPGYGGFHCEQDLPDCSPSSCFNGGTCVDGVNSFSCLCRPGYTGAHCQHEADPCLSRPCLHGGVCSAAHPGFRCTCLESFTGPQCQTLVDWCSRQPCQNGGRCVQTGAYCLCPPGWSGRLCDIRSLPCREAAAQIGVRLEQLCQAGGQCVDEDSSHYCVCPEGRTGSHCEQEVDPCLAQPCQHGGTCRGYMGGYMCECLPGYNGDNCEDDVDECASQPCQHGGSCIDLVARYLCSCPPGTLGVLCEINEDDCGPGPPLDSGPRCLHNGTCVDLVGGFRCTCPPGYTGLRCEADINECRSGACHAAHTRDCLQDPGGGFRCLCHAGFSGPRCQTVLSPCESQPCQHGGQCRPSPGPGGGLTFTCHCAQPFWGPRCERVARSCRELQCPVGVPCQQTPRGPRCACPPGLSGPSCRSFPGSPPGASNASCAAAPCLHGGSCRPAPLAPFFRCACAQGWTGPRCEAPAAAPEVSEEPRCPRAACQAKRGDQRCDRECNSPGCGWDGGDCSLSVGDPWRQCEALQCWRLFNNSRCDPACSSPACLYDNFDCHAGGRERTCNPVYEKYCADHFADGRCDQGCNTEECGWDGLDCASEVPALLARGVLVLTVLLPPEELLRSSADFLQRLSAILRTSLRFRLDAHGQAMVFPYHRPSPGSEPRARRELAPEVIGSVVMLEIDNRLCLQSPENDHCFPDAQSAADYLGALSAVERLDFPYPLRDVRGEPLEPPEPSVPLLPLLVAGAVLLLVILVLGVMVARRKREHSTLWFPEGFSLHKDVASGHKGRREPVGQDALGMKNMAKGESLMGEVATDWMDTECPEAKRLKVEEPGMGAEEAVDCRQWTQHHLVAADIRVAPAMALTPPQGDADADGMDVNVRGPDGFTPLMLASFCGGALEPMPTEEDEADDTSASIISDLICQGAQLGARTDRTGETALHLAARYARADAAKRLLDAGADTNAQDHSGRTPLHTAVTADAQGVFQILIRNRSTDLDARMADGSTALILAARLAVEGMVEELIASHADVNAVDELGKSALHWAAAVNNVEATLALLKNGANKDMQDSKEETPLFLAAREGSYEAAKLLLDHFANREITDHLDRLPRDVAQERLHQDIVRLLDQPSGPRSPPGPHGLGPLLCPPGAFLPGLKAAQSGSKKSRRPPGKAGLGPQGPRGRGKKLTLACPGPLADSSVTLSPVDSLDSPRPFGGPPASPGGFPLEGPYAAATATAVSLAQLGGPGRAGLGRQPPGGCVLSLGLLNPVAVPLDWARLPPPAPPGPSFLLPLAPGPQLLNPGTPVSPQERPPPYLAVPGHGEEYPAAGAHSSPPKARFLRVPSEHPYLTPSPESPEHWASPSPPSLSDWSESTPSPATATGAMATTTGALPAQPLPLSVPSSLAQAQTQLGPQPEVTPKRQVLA
# Chain of Torsin-1A-interacting protein 2 (Homo sapiens) (Q8NFQ8 whole entry, looked up): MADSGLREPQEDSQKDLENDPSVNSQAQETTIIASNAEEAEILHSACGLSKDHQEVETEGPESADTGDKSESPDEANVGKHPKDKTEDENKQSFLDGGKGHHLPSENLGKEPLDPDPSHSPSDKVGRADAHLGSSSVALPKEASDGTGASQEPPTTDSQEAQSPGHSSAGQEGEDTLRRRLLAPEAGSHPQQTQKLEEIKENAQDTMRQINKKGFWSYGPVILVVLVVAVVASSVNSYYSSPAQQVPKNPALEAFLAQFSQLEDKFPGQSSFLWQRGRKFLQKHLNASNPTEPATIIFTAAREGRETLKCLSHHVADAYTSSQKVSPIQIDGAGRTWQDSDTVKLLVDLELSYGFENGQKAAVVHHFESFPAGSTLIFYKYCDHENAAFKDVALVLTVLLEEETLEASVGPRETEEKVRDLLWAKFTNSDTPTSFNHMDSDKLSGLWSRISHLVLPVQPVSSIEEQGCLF
Structure (SMILES),composite z-score [1],z-score [2],z-score [3],z-score [4],composite z-score [5],z-score [6],composite z-score [7],composite z-score [8],composite z-score [9],composite z-score [10],composite z-score [11],composite z-score [12],composite z-score [13],z-score [14],composite z-score [15],composite z-score [16],composite z-score [17],composite z-score [18],composite z-score [19],composite z-score [20]
CCCCCN1CC=CC23O[C@@H]4/C=C\CCC(C)OC(=O)C4[C@H]2C(=O)N(CCCCCCO)[C@@H]3C1=O (stereo not given in full),0.523,0.735 (inactive),0.157 (inactive),-0.635 (inactive),1.79,1.24 (inactive),-0.119,0.296,0.109,-0.126,1.44,-0.219,0.248,-0.833 (inactive),-0.381,-0.459,-0.434,-0.303,-0.397,1.13
NC(=O)[C@@H]1[C@H]2C(=O)O[C@H](c3ccccc3)[C@H](c3ccccc3)N2[C@H](c2ccc(OCCO)cc2)[C@@]12C(=O)Nc1ccc(C#CCCO)cc12,1.45,1.58 (inactive),0.883 (inactive),2.3 (inactive),1.85,0.459 (inactive),0.0847,-0.159,-0.0629,-0.0622,0.344,0.585,0.823,1.02 (inactive),0.372,-0.168,-0.385,-0.12,0.0322,0.297
C=CCN1C(=O)[C@]2(O[C@H](CCO)[C@@H]([Si](C)(C)c3ccc(OC)cc3)[C@@H]2C)c2cc(NC(=O)c3ccc(OC)cc3)ccc21,1.5,0.405 (inactive),-1.91 (inactive),2.89 (inactive),0.739,0.577 (inactive),-0.166,1.62,0.924,-0.111,0.527,-0.19,-0.525,-2.1 (inactive),0.468,0.448,0.484,1.23,0.682,0.982
O=C(CS)NCCCCCNC(=O)[C@@H]1C[C@@H]2C(=O)N[C@@H](Cc3ccccc3)C(=O)N2[C@@H]1c1cccc(OCCO)c1,1.56,0.368 (inactive),-0.653 (inactive),0.658 (inactive),3.04,0.142 (inactive),-0.515,0.203,0.823,-0.0271,1.74,0.0021,0.0402,-0.345 (inactive),1.17,1.32,0.526,0.988,1.25,-0.678
C=C(C)C1CCC(C(O)C2C=CC3C(=O)N(C)C(=O)C3N2Nc2cc(OC)c(OC)c(OC)c2)CC1 (stereo not given),1.51,0.367 (inactive),0.458 (inactive),0.0769 (inactive),3.28,-1.37 (inactive),0.0361,0.205,1.02,0.0763,0.506,0.005,0.422,0.719 (inactive),0.755,1.17,0.885,1.15,0.519,1.11
C=CC1c2cc(O)c(OC)cc2CCN1Cc1ccc([N+](=O)[O-])o1 (stereo not given),-0.047,0.994 (inactive),-0.61 (inactive),0.757 (inactive),2.77,0.694 (inactive),0.0761,-0.273,0.606,0.0779,1.19,0.819,0.826,-0.109 (inactive),0.367,-0.128,-0.841,-0.15,-0.641,0.87
COc1ccc([Si](C)(C)[C@H]2[C@H](CC(=O)N3Cc4ccccc4C[C@H]3CO)O[C@@]3(C(=O)N(Cc4ccc(N5C(=O)c6cccc7cccc5c67)cc4)c4ccccc43)[C@@H]2C)cc1,1.56,-0.823 (inactive),1.17 (inactive),2.88 (inactive),2.7,0.489 (inactive),-0.178,1.14,1.15,-0.027,0.959,-0.247,-0.0288,-0.91 (inactive),0.884,1.28,0.868,1.31,0.879,0.473
C=C(CCCC)C(=O)CC[C@@H](OC(=O)c1cccnc1)c1ccc(OCCO)cc1,1.48,-0.405 (inactive),-2.22 (inactive),-0.861 (inactive),1.18,-0.288 (inactive),-0.113,1.93,0.952,-0.0828,1.25,-0.191,-0.266,2.51 (inactive),1.67,0.704,0.298,1.39,0.714,0.982
O=C(O)[C@@H]1C[C@@H]2C(=O)N3CCC[C@H]3C(=O)N2[C@@H]1c1cccc(OCCO)c1,1.53,-0.386 (inactive),-1.98 (inactive),-0.533 (inactive),4.25,1.14 (inactive),1.49,1.95,1.07,1.27,2.07,2.67,1.72,0.0627 (inactive),1.36,1.44,1.41,1.54,1.9,1.98
C=CCC(OC(C)=O)[C@@H]1[C@@H](N(Cc2ccc(-c3cccc(C(F)(F)F)c3)o2)C(=O)c2ccc(C)cc2)c2cc(OCCCO)ccc2N1C(=O)Cc1ccc(OC)cc1 (stereo not given in full),-0.118,0.9 (inactive),0.145 (inactive),0.0453 (inactive),-0.639,1.34 (inactive),-0.131,-0.0236,-0.0141,-0.0828,1.1,-0.145,-0.0583,-0.0858 (inactive),-0.0938,-0.808,-0.0424,0.345,0.0682,0.975

# — PubChem BioAssay
